In PubChem BioAssay AID1159580 (chemical genetic matrix, 2015):
Where “and” joins values, the source holds several entries; their conditions need not be identical. Identical values can stand only once. In all, about 5,500 compounds went through this assay and about 2,000 (36%) were called active. Not shown: some 18% with an inconclusive outcome. Cut-off read from the data, not from the text of the source: active = normalized growth mostly below about 0.91 (no sharp cut-off); inconclusive = no clear call, values can overlap the other calls; inactive = mostly above about 0.92. Some of the results follow.

Assay: chemical genetic growth profiling, strain panel (AID 1159580);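 note: tested at 20 µM; growth read once vehicle control cultures reached saturation at 30 °C; 1 = growth at the plate median or of vehicle wells; lower values mean less growth of the strain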
Settings: S. cerevisiae deletion strains, growth OD

Measured: normalized growth

CC(C)=CC1C(CO)C1(C)C (centres undefined)
inactive: locus YAL021C, strain ccr4, active compounds read low 1.01 | locus YAL026C, strain drs2, active compounds read low 1.03 | locus YAL030W, strain snc1, active compounds read low 1.02 | locus YBL061C, strain skt5, active compounds read low 1.02 | locus YBR009C, strain hhf1, active compounds read low 1.03 | locus YBR021W, strain FUR4, active compounds read low 1.02 | locus YBR023C, strain chs3, active compounds read low 1.02 | locus YBR171W, strain sec66, active compounds read low 1.03 | locus YBR229C, strain ROT2, active compounds read low 1.02 | locus YBR231C, strain swc5, active compounds read low 1.02 | locus YBR279W, strain paf1, active compounds read low 1.02 | locus YCL011C, strain gbp2, active compounds read low 1.02 | locus YCL016C, strain dcc1, active compounds read low 1.02 | locus YCL029C, strain bik1, active compounds read low 0.994 | locus YCL061C, strain MRC1, active compounds read low 1.01 | locus YCL069W, strain vba3, active compounds read low 1.01 | locus YCR088W, strain abp1, active compounds read low 1.02 | locus YDL005C, strain med2, active compounds read low 1.03 | locus YDL035C, strain GPR1, active compounds read low 1.03 | locus YDL040C, strain nat1, active compounds read low 1.02 | locus YDL074C, strain BRE1, active compounds read low 1.03 | locus YDL101C, strain DUN1, active compounds read low 1.03 | locus YDL185W, strain tfp1, active compounds read low 0.999 | locus YDL192W, strain arf1, active compounds read low 1.01 | locus YDR001C, strain nth1, active compounds read low 1.01 | locus YDR069C, strain doa4, active compounds read low 1.04 | locus YDR101C, strain arx1, active compounds read low 1 | locus YDR137W, strain rgp1, active compounds read low 1.04 | locus YDR159W, strain sac3, active compounds read low 1.03 | locus YDR162C, strain NBP2, active compounds read low 1.03 | locus YDR195W, strain ref2 0.992 | locus YDR297W, strain sur2, active compounds read low 1.03 | locus YDR318W, strain mcm21, active compounds read low 0.995 | locus YDR334W, strain swr1, active compounds read low 1.02 | locus YDR335W, strain msn5, active compounds read low 1.02 | locus YDR388W, active compounds read low 0.999 | locus YDR392W, strain spt3, active compounds read low 0.981 | locus YDR502C, strain sam2, active compounds read low 0.994 | locus YEL003W, strain gim4, active compounds read low 1.02 | locus YEL037C, strain rad23, active compounds read low 1.02 | locus YEL061C, strain CIN8 (second series), active compounds read low 1.01 | locus YEL061C, strain CIN8, active compounds read low 1.01 | locus YER015W, strain faa2, active compounds read low 1.02 | locus YER016W, strain bim1, active compounds read low 1.02 | locus YER110C, active compounds read low 1.01 | locus YER111C, strain swi4, active compounds read low 1.02 | locus YER155C, strain BEM2 (second series), active compounds read low 1.04 | locus YER155C, strain BEM2, active compounds read low 1.01 | locus YER167W, strain BCK2, active compounds read low 1.02 | locus YFR010W, strain ubp6, active compounds read low 1.03 | locus YGL078C, strain dbp3, active compounds read low 1 | locus YGL086W, strain mad1, active compounds read low 1.01 | locus YGL167C, strain pmr1, active compounds read low 1.02 | locus YGL173C, strain kem1, active compounds read low 1.02 | locus YGL227W, strain vid30, active compounds read low 1.02 | locus YGL240W, strain doc1, active compounds read low 1.04 | locus YGL248W, strain PDE1, active compounds read low 1.03 | locus YGL253W, strain hxk2, active compounds read low 1.02 | locus YGR078C, strain PAC10, active compounds read low 1.04 | locus YGR135W, strain pre9, active compounds read low 1.01 | locus YGR252W, strain gcn5, active compounds read low 0.989 | locus YHR013C, strain ard1, active compounds read low 1.04 | locus YHR027C, strain rpn1, active compounds read low 1.02 | locus YHR030C, strain SLT2, active compounds read low 1.02 and 0.985 | locus YHR079C, strain IRE1 (second series), active compounds read low 1.01 | locus YHR079C, strain IRE1, active compounds read low 0.994 | locus YHR094C, strain hxt1, active compounds read low 0.984 | locus YHR129C, strain ARP1, active compounds read low 1.02 | locus YHR142W, strain chs7, active compounds read low 1.01 | locus YHR200W, strain rpn10, active compounds read low 1 | locus YIL066C, strain RNR3, active compounds read low 1.04 | locus YIL073C, strain SPO22, active compounds read low 1.02 | locus YIL125W, strain kgd1, active compounds read low 1.01 | locus YIR030C, strain dcg1, active compounds read low 1 | locus YJL092W, strain hpr5, active compounds read low 1.01 | locus YJL095W, strain BCK1 (second series), active compounds read low 1.02 | locus YJL095W, strain BCK1, active compounds read low 1.04 and 0.986 | locus YJL115W, strain asf1, active compounds read low 1.02 | locus YJL129C, strain trk1, active compounds read low 1.02 | locus YJL134W, strain LCB3, active compounds read low 1.02 | locus YJL154C, strain vps35, active compounds read low 1 | locus YJL164C, strain tpk1, active compounds read low 1.02 | locus YJL166W, strain qcr8, active compounds read low 1.02 | locus YJL168C, strain set2, active compounds read low 0.997 | locus YJL187C, strain SWE1 (second series), active compounds read low 1.04 | locus YJL187C, strain SWE1, active compounds read low 1.02 | locus YJR043C, strain POL32, active compounds read low 1.04 | locus YJR066W, strain TOR1, active compounds read low 0.957 | locus YKL009W, strain mrt4, active compounds read low 1 | locus YKL068W, active compounds read low 1.01 | locus YKL085W, strain MDH1 (second series), active compounds read low 0.998 | locus YKL085W, strain MDH1, active compounds read low 0.998 | locus YKL160W, strain elf1, active compounds read low 1.01 | locus YKL190W, strain CNB1, active compounds read low 1.02 | locus YKR001C, strain vps1, active compounds read low 1.01 | locus YKR026C, strain gcn3, active compounds read low 0.994 | locus YKR091W, strain srl3, active compounds read low 1.02 | locus YLL001W, strain dnm1, active compounds read low 1.03 | locus YLL026W, active compounds read low 1.02 | locus YLL041C, strain sdh2, active compounds read low 1.01 | locus YLR027C, strain aat2, active compounds read low 1.02 | locus YLR039C, strain RIC1, active compounds read low 1.07 | locus YLR058C, strain SHM2, active compounds read low 1.02 | locus YLR102C, strain apc9, active compounds read low 0.989 | locus YLR113W, strain HOG1, active compounds read low 0.976 | locus YLR221C, strain rsa3, active compounds read low 1.02 | locus YLR258W, strain gsy2, active compounds read low 1.03 | locus YLR262C, strain YPT6 (second series), active compounds read low 1.02 | locus YLR262C, strain YPT6, active compounds read low 1.07 | locus YLR268W, strain sec22, active compounds read low 0.999 | locus YLR320W, strain mms22, active compounds read low 1.04 | locus YLR330W, strain CHS5, active compounds read low 1.02 | locus YLR342W, strain FKS1 (second series), active compounds read low 1.02 | locus YLR342W, strain FKS1, active compounds read low 1.03 | locus YLR357W, strain rsc2, active compounds read low 1.04 | locus YLR370C, strain arc18, active compounds read low 1.01 | locus YLR371W, strain rom2, active compounds read low 1 | locus YLR384C, strain iki3, active compounds read low 0.999 | locus YLR418C, strain cdc73, active compounds read low 0.99 | locus YML016C, strain PPZ1, active compounds read low 1.02 | locus YML032C, strain rad52, active compounds read low 0.997 | locus YML120C, strain ndi1, active compounds read low 1.02 | locus YML124C, strain tub3, active compounds read low 1.01 | locus YMR058W, strain fet3, active compounds read low 1.01 | locus YMR078C, strain ctf18, active compounds read low 0.99 | locus YMR125W, strain sto1, active compounds read low 1.03 | locus YMR129W, active compounds read low 1.01 | locus YMR205C, strain PFK2, active compounds read low 1.04 | locus YMR223W, strain ubp8, active compounds read low 1.01 | locus YMR231W, strain pep5, active compounds read low 1.02 | locus YMR263W, strain SAP30, active compounds read low 1.03 | locus YMR307W, strain GAS1, active compounds read low 1.11 | locus YNL067W, strain RPL9B, active compounds read low 1.04 | locus YNL071W, strain lat1, active compounds read low 1.02 | locus YNL153C, strain GIM3, active compounds read low 1.04 | locus YNL183C, strain NPR1, active compounds read low 0.955 | locus YNL209W, strain ssb2, active compounds read low 1.03 | locus YNL233W, strain BNI4, active compounds read low 1.03 | locus YNL248C, strain rpa49, active compounds read low 1.02 | locus YNL250W, strain rad50, active compounds read low 0.994 | locus YNL271C, strain bni1, active compounds read low 1 | locus YNL298W, strain CLA4, active compounds read low 0.998 | locus YNL307C, strain MCK1, active compounds read low 1.01 | locus YNL322C, strain KRE1 (second series), active compounds read low 1.02 | locus YNR049C, strain mso1, active compounds read low 1.03 | locus YNR052C, strain pop2, active compounds read low 0.995 | locus YOL012C, strain htz1 0.795 | locus YOL147C, strain pex11, active compounds read low 0.993 | locus YOR001W, strain rrp6, active compounds read low 1.01 | locus YOR061W, strain CKA2, active compounds read low 1.02 | locus YOR069W, strain VPS5, active compounds read low 1.02 | locus YOR070C, strain gyp1, active compounds read low 1.02 | locus YOR080W, strain dia2, active compounds read low 1.02 | locus YOR083W, strain WHI5, active compounds read low 1.01 | locus YOR106W, strain vam3, active compounds read low 1.02 | locus YOR136W, strain idh2, active compounds read low 0.991 | locus YOR144C, strain elg1, active compounds read low 0.991 | locus YOR184W, strain ser1, active compounds read low 1.01 | locus YOR231W, strain MKK1, active compounds read low 0.978 | locus YOR265W, strain rbl2, active compounds read low 1.02 | locus YOR270C, strain vph1, active compounds read low 1.03 | locus YOR290C, strain snf2, active compounds read low 0.991 | locus YOR316C, strain cot1, active compounds read low 0.991 | locus YPL051W, strain arl3, active compounds read low 1.01 | locus YPL078C, strain atp4, active compounds read low 1.01 | locus YPL106C, strain sse1, active compounds read low 1.01 | locus YPL240C, strain hsp82, active compounds read low 1.03 | locus YPL241C, strain CIN2, active compounds read low 1.02 | locus YPL256C, strain CLN2, active compounds read low 0.97 | locus YPR119W, strain clb2, active compounds read low 0.989 | locus YPR141C, strain kar3, active compounds read low 1 | locus YPR163C, strain tif3, active compounds read low 0.99 | locus YPR167C, strain met16, active compounds read low 1.01 | strain wtn01, active compounds read low 0.99
